Most compounds without a hit are left out; they make up all but 3.5% or so of the library.
TEAD-YAP inh = TEAD-YAP interaction inhibition; HEK-TIYL cells, TEAD-Gal4/YAP UAS-luciferase luminescence; inhibition, % at 9.12 µM; 640,000 tested, 1.4% active; AID 1259422; in the data active means inhibition above about 32%;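 further: 0% = median of test compound wells and 100% = reference inhibitor wells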
GPR151 activ = activators of human GPR151 | PathHunter beta-arrestin GPR151 cells, luminescence | AID 1508602 | activation, % at 11.2 µM | 650,000 tested, 1% active | Q8TDV0; in the data active means activation above about 4.9%;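 further: 0% = median of compound wells and 100% = cells with positive control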
Target sequence (Q8TDV0 whole entry, looked up): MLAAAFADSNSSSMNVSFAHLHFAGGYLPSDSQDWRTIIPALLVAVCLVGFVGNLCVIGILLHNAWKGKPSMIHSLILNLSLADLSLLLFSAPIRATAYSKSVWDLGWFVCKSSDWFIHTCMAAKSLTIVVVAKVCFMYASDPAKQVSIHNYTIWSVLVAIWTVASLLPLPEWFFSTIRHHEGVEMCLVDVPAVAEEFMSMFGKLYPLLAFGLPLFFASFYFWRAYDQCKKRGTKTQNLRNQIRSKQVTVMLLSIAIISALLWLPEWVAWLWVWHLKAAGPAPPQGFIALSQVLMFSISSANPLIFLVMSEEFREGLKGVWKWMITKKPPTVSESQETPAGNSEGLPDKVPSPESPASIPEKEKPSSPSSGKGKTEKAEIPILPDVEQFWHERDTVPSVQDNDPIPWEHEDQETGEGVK
MITF inh = blocks human microphthalmia-associated transcription factor; inhibition, % at 2.6 µM; O75030; 650,000 tested, 0.91% active; AID 1259374; AlphaScreen MITF homodimerization, bead proximity signal; in the data active means inhibition above about 50%;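 further: 0% = vehicle wells with protein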
FBW7 activator = activators of human E3 ligase FBW7. AlphaScreen FBW7–phospho-cyclin E peptide binding, activator screen. Q969H0. normalized activity (activation), % at 26.1 µM. 650,000 tested, 0.13% active; in the data active means normalized activity above about 1.9%;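 further: purified mutant Fbw7 with reduced substrate affinity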
MITF confirm = human MITF inhibition, confirmation; shares compounds with MITF inh; AlphaScreen MITF homodimerization, biotin/His-MITF beads; inhibition, % at 2.6 µM; 4,700 tested, 16% active;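 active means inhibition above a cutoff derived from the DMSO control wells, cut at about 28% in these data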;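 further: 0% = MITF dimer wells with DMSO only; inhibitors lower the bead chemiluminescence by keeping MITF from dimerizing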
AlphaScreen DR = counter-screen: compounds optically interfering with AlphaScreen; shares compounds with MITF inh; AlphaScreen optical interference counterscreen, cell-free; IC50, µM; 480 tested, 6% active; call rule not given here
AS interf ctr = counter-screen: compounds optically interfering with AlphaScreen | shares compounds with MITF inh | LysRS AlphaScreen counterscreen, signal interference, triplicate | inhibition, % at 2.6 µM | 4,700 tested, 7.6% active | AID 1259376;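 active means inhibition above a cutoff derived from the DMSO control wells, cut at about 30% in these data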
The depositor's hits bear a star; x = not tested or not shown.

SMILES	TEAD-YAP inh	GPR151 activ	MITF inh	FBW7 activator	MITF confirm	AS interf ctr	others
O=C(CCc1ccccc1)Nc1nnc(-c2cccs2)s1	0.4	1.1	55.2*	-0.5	-0.5	11.7
Cc1ccc(-c2nnc(Nc3ccc(Cl)c(Cl)c3)c3ccccc23)cc1S(=O)(=O)NCCO	-10.3	-0.7	88.9*	0.0	2.9	7.9
Cc1cc(C(C)(C)C)ccc1OCCCN1CCN(C)CC1	-4.3	1.1	63.2*	0.0	16.2	3.2
CCOc1ccc(/C=C/C(=O)Nc2nc3ccc(S(C)(=O)=O)cc3s2)cc1OC	-0.8	0.3	73.2*	0.1	-0.8	2.1
Cc1nn(C(=O)c2cc3c(s2)CCCC3)c(C)c1Sc1ccc(Br)cc1	-0.2	-0.8	8.4	0.0	x	x
CCCc1[nH]nc2c1C(c1ccc(OC)cc1OC)C(C#N)=C(N)O2 (stereo not given)	-0.8	-0.8	61.5*	0.0	11.4	16.8
c1ccc2c(Nc3nc(NCc4nc5ccccc5[nH]4)c4ncn(-c5ccsc5)c4n3)nccc2c1	26.8	2.4	61.6*	1.1	-6.8	10.9
COc1cc(C(=O)N2N=C(c3ccc4ccccc4c3)CC2c2ccccc2)cc(OC)c1OC (stereo not given)	0.8	0.0	17.8	0.3	x	x
O=C(c1ccncc1)N1CCN(Cc2ccccc2Br)CC1	0.1	-0.4	61.5*	-0.3	-9.7	-2.3
CCOC(=O)c1sc2nc(SCc3cccc(Cl)c3)n(Cc3ccco3)c(=O)c2c1C	5.4	-0.9	-8.7	-0.2	x	x
O=S(=O)(Cc1ccccc1Cl)N(Cc1ccsc1)Cc1ccccn1	-3.6	0.6	10.1	0.2	x	x
Cc1ccc(C(C)C)cc1OCCOCCN1CCNCC1	-7.5	0.4	70.6*	-0.2	11.5	-0.2
Cc1ccc(CN2CCN(C(=O)c3ccncc3)CC2)cc1	1.1	2.7	65.2*	-0.5	-0.9	-4.3
c1ccc(CN2CCCC2c2nc(-c3ccncc3)n[nH]2)nc1 (stereo not given)	-6.1	0.3	101.3*	-1.4	92.3*	100.3*
Brc1ccc(-c2c[n+]3c(n2-c2ccccc2)SCC3)cc1	3.3	-0.5	-10.9	0.0	x	x
Cc1cccc(NC(=O)c2ccc(F)c(S(=O)(=O)N3CCCc4ccccc43)c2)c1	9.7	1.9	-1.6	0.0	x	x
Cc1ccc(CN(Cc2cccnc2)C(=S)Nc2ccccc2Cl)cc1	2.0	0.6	5.8	0.0	x	x
O=C(c1ccc(-c2ccccc2)cc1)N1CCN(Cc2ccncc2)CC1	-34.2	1.7	7.1	0.1	x	x
O=[N+]([O-])c1ccccc1CN1CCC(N2CCCCCC2)CC1	5.5	-0.1	79.4*	-0.3	4.2	-0.1
O=C1N=C(N2CCOCC2)S/C1=C\c1cc2c(cc1Br)OCO2	10.8	0.6	9.9	-0.1	x	x
Cc1ccc(-n2c(SCc3cccc(C)c3)nc3[nH]ncc3c2=O)cc1	4.2	0.1	18.9	0.6	x	x
COc1ccc(CCNCC(=O)NCCC2=CCCCC2)cc1	-7.8	-0.7	26.5	-0.1	x	x
CCOc1ccccc1NC(=O)C(C)N(c1ccc(Cl)cc1)S(C)(=O)=O (stereo not given)	6.3	-0.6	2.6	-0.3	x	x
CCC(=O)N1c2ccccc2NC2=C(C(=O)CC(C)(C)C2)C1c1ccc(N(C)C)cc1 (stereo not given)	16.3	-0.3	2.5	0.0	x	x
C/C(=N/NC(=O)CNC(=O)c1ccccc1O)c1ccc(F)cc1	-1.3	-1.1	12.3	0.0	x	x
SMILES	TEAD-YAP inh	GPR151 activ	MITF inh	FBW7 activator	MITF confirm	AS interf ctr	others
COC(=O)c1ccc(CN(C)C2CCN(C)CC2)cc1	-4.5	-0.1	57.0*	0.1	11.1	16.0
C=CCc1cc(C)ccc1OCCCCn1ccnc1	-7.4	-1.5	74.5*	0.3	35.4*	3.3	AlphaScreen DR=>6.48
Nc1ccc(S(=O)(=O)N2CCOC3CCCCC32)cc1 (stereo not given)	-2.4	2.2	76.5*	-0.3	10.8	13.6
COc1ccccc1CC(=O)Nc1cc(OC)c(OC)cc1C(=O)O	12.3	0.5	20.4	0.6	x	x
COCCNC(=O)c1ccc(NS(=O)(=O)c2ccc(C(C)(C)C)cc2)cc1	5.7	1.3	-5.3	0.2	x	x
COc1cc(/C=c2/sc3nc4cc(C)c(C)cc4n3c2=O)ccc1OCc1ccc(C)cc1	1.0	-0.2	2.9	0.2	x	x
O=C(Nc1cccc(Br)c1)Nc1nnc(N2CCCCCC2)s1	-6.8	0.0	0.5	0.1	x	x
COc1ccc(CCNCCN2CCOCC2)cc1	-6.3	-0.8	84.0*	-0.4	8.2	5.9
COc1ccc(S(=O)(=O)NCCc2ccccc2)c(Cl)c1Cl	8.2	0.4	8.2	-0.6	x	x
COc1ccc(NC(=O)CCc2c(C)nc3cc(-c4ccccc4OC)nn3c2C)cc1	-27.1	-0.1	-6.6	-0.1	x	x
CCCCCCNc1nc(Nc2ccc(I)cc2C)nc(OCC)n1	5.7	-0.8	14.9	0.6	x	x
CCOc1cc(CN2CCN(C3CC4CCC3C4)CC2)ccc1OC (stereo not given)	6.3	0.0	69.1*	-0.1	-19.7	-1.7
O=C(Nc1ccc2[nH]ncc2c1)c1cccnc1OC1CCN(Cc2ccccc2)CC1	-0.7	0.4	-2.1	-0.2	x	x
COc1ccc(CN2CCN(CCCc3ccccc3)CC2)cc1OC	5.6	1.3	59.0*	-0.1	12.4	14.8
COc1ccc(CN(C)C2CCN(C)CC2)c(C)c1C	-5.3	0.0	59.1*	0.2	-1.5	8.5
O=C(Cn1c(=O)oc2ccccc21)NCc1cccc(Br)c1	0.9	-0.2	10.9	0.1	x	x
COc1ccc(/C=N/Nc2nncc(-c3ccccc3)n2)cc1Br	-3.9	-0.1	64.7*	0.0	-11.3	-8.8
COc1ccc(C2CC(=O)C3=C(C2)Nc2ccccc2NC3c2ccc(OC(C)=O)cc2)cc1 (stereo not given)	0.3	0.4	-2.2	0.2	x	x
O=C(C1CCN(Cc2ccccc2)CC1)N1CCN(Cc2ccccc2)CC1	19.3	-1.3	54.7*	0.2	6.4	13.0
O=C(O)C1CC(O)CN1S(=O)(=O)c1ccc(Cl)c(Cl)c1 (stereo not given)	10.0	-0.5	65.5*	0.1	-6.4	-10.1
c1coc(CN2CCC(N3CCOCC3)CC2)c1	12.0	0.6	60.3*	0.6	12.7	16.4
COc1ccccc1CNC(=O)C1CCC(Cn2c(=S)[nH]c3ccccc3c2=O)CC1 (stereo not given)	-17.1	1.9	52.7*	0.1	-2.8	3.8
N#Cc1ccc(OCC(O)CNCCCN2CCCC2=O)cc1 (stereo not given)	-3.5	-0.9	50.6*	-0.1	-3.7	6.6
COc1ccc(C2C(C#N)=C(N)N(c3cccc([N+](=O)[O-])c3)C3=C2C(=O)CCC3)cc1 (stereo not given)	-9.9	-1.1	19.6	0.0	x	x

Source: PubChem BioAssay
